Shown are actives, neighbours in structure and some others; about 3.6% of the full set was active somewhere.
Rango dissoc inh: qHTS Assay for Inhibitors of RanGTP induced Rango (Ran-regulated importin-beta cargo) - Importin beta complex dissociation; Potency, µM (doses to about 46.1 µM), for the others: at the highest dose activity change, negative = inhibition; Biochemical FRET Rango-importin beta, RanGTP-induced dissociation; AID 540253, 2011; hit rate 0.071% among 340,000; calls by dose curve; note: potency is the fitted concentration of half-maximal effect; % of control where 0% means no effect; nearly all actives have a fitted effect of over 45% in size
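Compounds preincubate 5 min with complex of recombinant Rango and importin beta in PBS with 1 mM DTT. Ran (0.6 uM) loaded with 2 mM GTP plus 0.2 uM RCC1 starts dissociation; FRET is recorded 45 min later.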
Rango complex inh: qHTS Assay for Inhibitors of Rango (Ran-regulated importin-beta cargo) - Importin beta complex formation | Importin subunit beta-1 (Homo sapiens), Q14974 | Rango CFP/YFP FRET sensor + importin beta, 45 min | Potency, µM (series often up to 92.2 µM), inactives show top-dose inhibition of complex formation | hit rate 0.031% among 340,000; calls by dose curve;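 note: potency is the fitted concentration of half-maximal effect; 0% = DMSO wells and 100% = buffer wells lacking importin beta; nearly all actives have a fitted effect of over 15% in size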
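FRET biosensor Rango (snurportin 1 IBB between N-terminal EYFP and C-terminal Cerulean), 50 nM in PBS/1 mM DTT/0.02% Tween-20/0.1% BSA, preincubated 5 min RT with compound; 0.125 microM importin beta added, 45 min RT, CFP/YFP FRET ratio read.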
PI5P4K alpha inh: qHTS for Inhibitors of phosphatidylinositol 5-phosphate 4-kinase (PI5P4K) | Phosphatidylinositol 5-phosphate 4-kinase type-2 alpha (Homo sapiens), P48426 | PI5P4Kalpha enzyme, ADP-Glo luminescence, 60 min; stronger effect = lower value | hit rate 1.2% among 330,000 | AID 652105, 2013 | max response, %; active = max response of -50% or lower; inconclusive = between -30% and -50%; inactive = -30% or higher; note: value at the top dose of about 77 µM; % is set by controls: 0 for no effect and ±100 for the full control effect
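qHTS, 1536-well: enzyme/substrate mix, compound by pin tool, 5 microM ATP final; RT 60 min; ADP-Glo reagents 1 (45 min) then 2 (30 min); luminescence.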
VDR inhibitor: Inhibitors of the vitamin D receptor (VDR): qHTS | Vitamin D3 receptor (Homo sapiens), P11473 | Potency, µM, inactives show max response, negative = inhibition, most hits filed as inhibitors | AID 504847, 2011 | VDR-SRC2-3 peptide fluorescence polarization, 2 h | hit rate 0.93% among 400,000; note: potency is the fitted concentration of half-maximal effect; % is set by controls: 0 for no effect and ±100 for the full control effect
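Signal is fluorescence polarization, reporting how far test compounds block the interaction of VDR with the SRC2-3 coregulator peptide after a 2 h room-temperature incubation.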
KAT2A inh: qHTS Assay for Inhibitors of GCN5L2 | GCN5L2 HAT assay, ThioGlo1 CoA-SH fluorescence | Histone acetyltransferase KAT2A (Homo sapiens), Q92830 | AID 504327, 2011 | Potency, µM (series often up to 58.9 µM), for inactives: at the highest dose activity change, negative = inhibition, usual class: inhibitors | hit rate 0.21% among 390,000; note: potency is the fitted concentration of half-maximal effect; % is set by controls: 0 for no effect and ±100 for the full control effect
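qHTS, 1536-well. 20nM enzyme, pH 7.5 HEPES/EDTA/Tween-20 buffer; 15 min compound preinc., RT. Start: 75uM H3(1-25), 70uM AcCoA, 50uM ThioGlo1. Read Ex340/Em540 at t=0 (autofluorescence flag) and t=20 min.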
PLK1 PBD inh: qHTS for Inhibitors of PLK1-PDB (polo-like kinase 1 - polo-box domain): Primary Screen | Serine/threonine-protein kinase PLK1 (Homo sapiens), P53350 | Plk1 PBD binding of FITC phosphopeptide, fluorescence polarization | Potency, µM, inactives show max response, negative = inhibition, most hits filed as inhibitors | hit rate 2.8% among 360,000; note: potency is the fitted concentration of half-maximal effect; series mostly up to about 57 µM; % is set by controls: 0 for no effect and ±100 for the full control effect; nearly all actives have a fitted effect of over 65% in size
TbPYK inh: qHTS of Trypanosoma Brucei Inhibitors: Confirmatory Assay for Cherry-picked Compounds; shares compounds with PLK1 PBD inh; recombinant TbPYK, Kinase-Glo ATP luminescence; Potency, µM (series often up to 76.9 µM), for inactives: top-dose activity change, negative = inhibition, actives largely listed as inhibitors; hit rate 67% among 890; note: potency is the fitted concentration of half-maximal effect; % is set by controls: 0 for no effect and ±100 for the full control effect; nearly all actives have a fitted effect of over 70% in size
TbPYK orthogonal: qHTS of Trypanosoma Brucei Inhibitors: Orthogonal Assay for Cherry-picked Compounds; Potency, µM (highest dose often 76.9 µM), for inactives: at the highest dose activity change, negative = inhibition, actives largely listed as inhibitors; hit rate 62% among 890; shares compounds with PLK1 PBD inh; recombinant TbPYK, ADP-Glo luminescence, 60 min; note: potency is the fitted concentration of half-maximal effect; % is set by controls: 0 for no effect and ±100 for the full control effect; nearly all actives have a fitted effect of over 75% in size
* = called active by the depositor; [ ] = dose if it differs, or a comment. Unless noted, calls come from the whole dose curve; as a rule, active = well fitted curve in the direction sought with a large enough effect; inconclusive = small, poorly fitted or top-dose-only effect, or another doubt; inactive = no such curve, though single readings can be large; an effect the other way counts as inactive or inconclusive.

Results for NC(=O)CSc1nnc(-c2cccc(S(=O)(=O)N3CCOCC3)c2)n1C1CCCCCC1 ?
Rango dissoc inh: 0%; Rango complex inh: 1%; PI5P4K alpha inh: inconclusive; VDR inhibitor: inconclusive; KAT2A inh: -3%[0.501 µM]; PLK1 PBD inh: 3µM*; TbPYK inh: -13%; TbPYK orthogonal: -19%

How did Cc1cc(C(=O)c2ccccc2)cc(C)c1O do in these assays?
Rango dissoc inh: -8%; Rango complex inh: 0%; PI5P4K alpha inh: 5; VDR inhibitor: -5%; PLK1 PBD inh: 2%

Results for Cc1cc(NS(=O)(=O)c2ccc(NC(=O)/C=C/c3ccc(C)o3)cc2)nc(C)n1 ?
Rango dissoc inh: -7%; Rango complex inh: inconclusive; PI5P4K alpha inh: inconclusive; VDR inhibitor: inconclusive; KAT2A inh: -22%; PLK1 PBD inh: 8.4µM*; TbPYK inh: 7.9µM*; TbPYK orthogonal: 11µM*

How did CN1CCN(S(=O)(=O)c2ccc(N3CCN(c4ccc(O)cc4)CC3)c([N+](=O)[O-])c2)CC1 do in these assays?
Rango dissoc inh: -2%; Rango complex inh: 2%; PI5P4K alpha inh: -16; VDR inhibitor: -7%; KAT2A inh: 4%; PLK1 PBD inh: -1%; TbPYK inh: 11µM*; TbPYK orthogonal: 18µM*

How did O=C1C(=Cc2ccc(Cl)cc2)CCc2ccccc21 do in these assays?
PI5P4K alpha inh: 2; PLK1 PBD inh: 2%; TbPYK inh: 25µM*; TbPYK orthogonal: 7%

Results for COc1ccc(-c2csc(NC(=S)NC(=O)c3cccs3)n2)cc1Br ?
Rango dissoc inh: 7%; Rango complex inh: 3%; PI5P4K alpha inh: 0; VDR inhibitor: -12%; KAT2A inh: -4%; PLK1 PBD inh: 0%

How did Cc1ccc(N(CC(=O)Nc2ccc(Cl)cc2)S(=O)(=O)c2cccc3nonc23)cc1 do in these assays?
VDR inhibitor: -2%; KAT2A inh: -8%

How did Cc1cc(C)cc(NC(=O)C2CCCN(c3cnccn3)C2)c1 (stereo unspecified) do in these assays?
VDR inhibitor: 12%; KAT2A inh: -7%

What do the screens show for `O=C1C=CC(=O)N1c1ccc(OC(F)F)cc1`?
Rango dissoc inh: -1%; Rango complex inh: 0%; PI5P4K alpha inh: inconclusive; VDR inhibitor: 16µM*; KAT2A inh: inconclusive; PLK1 PBD inh: 3.4µM*; TbPYK inh: -13%; TbPYK orthogonal: -8%

How did CN(C)c1ncnc2ccc(-c3ccccc3C#N)cc12 do in these assays?
VDR inhibitor: 4%; KAT2A inh: -2%

Results for COc1ccc(NC(=O)c2c(N)c(C(=O)c3ccc(OC)cc3)n3ccccc23)cc1 ?
VDR inhibitor: 7%; KAT2A inh: -18%

Screening results: PubChem BioAssay, National Center for Advancing Translational Sciences (NCATS)
